Measured values reported in PubChem BioAssay (EPA / NIEHS).
Several values for one entry are separate records, joined by “and”; a condition that tells them apart may be missing. Equal values may be shown once. The source holds several records for some structures; these can differ, active in one and inactive in another. Activity calls are given as the source filed them. Rule for the calls: active = hit-call score of the fitted dose curve at least 0.9, where 1 is the maximum; inactive = score below 0.9.

Read-out: not listed separately
Assay: BSK_hDFCGF_SRB: Viability Assessment in the BioMAP Diversity Plus: hDFCGF Assay (AID 2283061);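 note: cells exposed to compound for 24 h before the read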
Settings: primary human foreskin fibroblasts
Procedure, shortened: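 Human foreskin primary fibroblasts were treated with compound and assessed 24 h after dosing. Total protein was measured by sulforhodamine B staining (0.1% SRB after 10% TCA fixation, 560 nm read) as a cytotoxicity marker, with bidirectional fitting against DMSO baseline.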

| Structure (SMILES) | AC50 | outcome |
| --- | --- | --- |
| O=C(O)C(F)(F)C(F)(F)C(F)(F)C(F)(F)C(F)(F)C(F)(F)C(F)(F)F | 1.5 µM (active) | inactive |
| CNC(=O)/C=C(\C)OP(=O)(OC)OC | – | inactive |
| CC1(c2ccc(Oc3ccccc3)cc2)OC(=O)N(Nc2ccccc2)C1=O (stereo not drawn) | – | inactive |
| O=C(Nc1ccccc1)Nc1cnns1 | – | inactive |
| COP(=S)(OC)Oc1ccc([N+](=O)[O-])cc1 | – | inactive |
| CNC(=O)Oc1cccc(N=CN(C)C)c1 | – | inactive |
| CCCN(CCOc1c(Cl)cc(Cl)cc1Cl)C(=O)n1ccnc1 | 16 µM (active) | – |
| COC(=O)c1ccccc1S(=O)(=O)NC(=O)Nc1nc(C)nc(OC)n1 | – | inactive |
| Cc1cc(C)nc(NC(=O)NS(=O)(=O)c2ccccc2C(=O)OC2COC2)n1 | – | inactive |
| CCC(C)(C)C(=O)OC1=C(c2ccc(Cl)cc2Cl)C(=O)OC12CCCCC2 | 11.4 µM (active) | – |
| CNC(=O)Oc1ccccc1OC(C)C | – | inactive |
| Clc1ccccc1-c1nnc(-c2ccccc2Cl)nn1 | – | inactive |
| O=C1c2ccccc2C(=O)N1SC(Cl)(Cl)Cl | 33.1 µM (active) | – |
| Cc1[nH]c(=O)n(C(C)(C)C)c(=O)c1Cl | – | inactive |
| C[C@H]1[C@H](c2ccc(Cl)cc2)SC(=O)N1C(=O)NC1CCCCC1 | 8.97 µM (active) | – |
| COC(=O)c1ccccc1S(=O)(=O)NC(=O)N(C)c1nc(C)nc(OC)n1 | – | inactive |
| CCc1ccc(C(=O)NN(C(=O)c2cc(C)cc(C)c2)C(C)(C)C)cc1 | – | inactive |
| CC[C@H](C)[C@H]1O[C@]2(C=C[C@@H]1C)C[C@@H]1C[C@@H](C/C=C(\C)[C@@H](O[C@H]3C[C@H](OC)[C@@H](O[C@H]4C[C@H](OC)[C@@H](O)[C@H](C)O4)[C@H](C)O3)[C@@H](C)/C=C/C=C3\CO[C@@H]4[C@H](O)C(C)=C[C@@H](C(=O)O1)[C@]34O)O2 (tested in a mixture with another compound) | 6.68 µM (active) | – |
| O=S(=O)(O)C(F)(F)C(F)(F)C(F)(F)C(F)(F)C(F)(F)C(F)(F)C(F)(F)C(F)(F)F | 20 µM (active) | inactive |
| COP(=S)(OC)Oc1ccc(SC)c(C)c1 | – | inactive |
| COC(=O)c1ccccc1CS(=O)(=O)NC(=O)Nc1nc(OC)cc(OC)n1 | – | inactive |
| Oc1cc(Cl)ccc1Oc1ccc(Cl)cc1Cl | 13.1 µM (active) and 9.31 µM (active) and 17 µM (active) | – |
| OCCOc1ccccc1 | – | inactive |
| ClC1C(Cl)C(Cl)C(Cl)C(Cl)C1Cl (stereo not drawn) | – | inactive |
| CC(C)N(C(=O)COc1nnc(C(F)(F)F)s1)c1ccc(F)cc1 | – | inactive |

Read-out: TIMP metallopeptidase inhibitor 1 (TIMP1), TIMP1 (gene 7076)
Assay: BSK_hDFCGF_TIMP1: BioMAP Diversity Plus: hDFCGF Assay for TIMP metallopeptidase inhibitor 1 (TIMP1) Biomarker Activity (AID 2283062)
Settings: primary human foreskin fibroblasts; actives raise or lower the signal
Procedure, shortened: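 Primary human foreskin fibroblasts in the hDFCGF system were dosed with compound for 24 h, then TIMP-1 was measured by ELISA. Activity was fitted bidirectionally relative to DMSO control; parallel SRB staining assessed cytotoxicity.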

| Structure (SMILES) | outcome | AC50 |
| --- | --- | --- |
| O=C(O)C(F)(F)C(F)(F)C(F)(F)C(F)(F)C(F)(F)C(F)(F)C(F)(F)F | inactive | – |
| CNC(=O)/C=C(\C)OP(=O)(OC)OC | inactive | – |
| CC1(c2ccc(Oc3ccccc3)cc2)OC(=O)N(Nc2ccccc2)C1=O (stereo not drawn) | inactive | – |
| O=C(Nc1ccccc1)Nc1cnns1 | inactive | – |
| COP(=S)(OC)Oc1ccc([N+](=O)[O-])cc1 | – | 5.75 µM (active) |
| CNC(=O)Oc1cccc(N=CN(C)C)c1 | inactive | – |
| CCCN(CCOc1c(Cl)cc(Cl)cc1Cl)C(=O)n1ccnc1 | inactive | – |
| COC(=O)c1ccccc1S(=O)(=O)NC(=O)Nc1nc(C)nc(OC)n1 | inactive | – |
| Cc1cc(C)nc(NC(=O)NS(=O)(=O)c2ccccc2C(=O)OC2COC2)n1 | inactive | – |
| CCC(C)(C)C(=O)OC1=C(c2ccc(Cl)cc2Cl)C(=O)OC12CCCCC2 | – | 5.42 µM (active) |
| CNC(=O)Oc1ccccc1OC(C)C | inactive | – |
| Clc1ccccc1-c1nnc(-c2ccccc2Cl)nn1 | inactive | – |
| O=C1c2ccccc2C(=O)N1SC(Cl)(Cl)Cl | inactive | – |
| Cc1[nH]c(=O)n(C(C)(C)C)c(=O)c1Cl | inactive | – |
| C[C@H]1[C@H](c2ccc(Cl)cc2)SC(=O)N1C(=O)NC1CCCCC1 | inactive | – |
| COC(=O)c1ccccc1S(=O)(=O)NC(=O)N(C)c1nc(C)nc(OC)n1 | inactive | – |
| CCc1ccc(C(=O)NN(C(=O)c2cc(C)cc(C)c2)C(C)(C)C)cc1 | inactive | – |
| CC[C@H](C)[C@H]1O[C@]2(C=C[C@@H]1C)C[C@@H]1C[C@@H](C/C=C(\C)[C@@H](O[C@H]3C[C@H](OC)[C@@H](O[C@H]4C[C@H](OC)[C@@H](O)[C@H](C)O4)[C@H](C)O3)[C@@H](C)/C=C/C=C3\CO[C@@H]4[C@H](O)C(C)=C[C@@H](C(=O)O1)[C@]34O)O2 (tested in a mixture with another compound) | – | 9.96 µM (active) |
| O=S(=O)(O)C(F)(F)C(F)(F)C(F)(F)C(F)(F)C(F)(F)C(F)(F)C(F)(F)C(F)(F)F | inactive | 0.485 µM (active) |
| COP(=S)(OC)Oc1ccc(SC)c(C)c1 | inactive | – |
| COC(=O)c1ccccc1CS(=O)(=O)NC(=O)Nc1nc(OC)cc(OC)n1 | inactive | – |
| Oc1cc(Cl)ccc1Oc1ccc(Cl)cc1Cl | – | 20 µM (active) [middle of 4 runs] |
| OCCOc1ccccc1 | inactive | – |
| ClC1C(Cl)C(Cl)C(Cl)C(Cl)C1Cl (stereo not drawn) | inactive | – |
| CC(C)N(C(=O)COc1nnc(C(F)(F)F)s1)c1ccc(F)cc1 | inactive | – |
